The campaign covered roughly 47,000 compounds. About 3,100 (6.6%) were called active. No stated cut-off is given here; in the data, active means inhibition above about 30%; inactive means the rest. What follows is part of a selection rich in actives, with near analogues and random picks from the rest.
What follows are compounds tested against Ubiquitin carboxyl-terminal hydrolase 17-like protein 5 (Homo sapiens) (UniProt A8MUK1) (assay: inhibitors of human USP17 deubiquitinase (AID 1645855)). Conditions: purified USP17, Ub-rhodamine cleavage fluorescence, 3 h; at 50 µM; stronger effect = higher value.
Sequence of Ubiquitin carboxyl-terminal hydrolase 17-like protein 5 (Homo sapiens) (A8MUK1 whole entry, looked up): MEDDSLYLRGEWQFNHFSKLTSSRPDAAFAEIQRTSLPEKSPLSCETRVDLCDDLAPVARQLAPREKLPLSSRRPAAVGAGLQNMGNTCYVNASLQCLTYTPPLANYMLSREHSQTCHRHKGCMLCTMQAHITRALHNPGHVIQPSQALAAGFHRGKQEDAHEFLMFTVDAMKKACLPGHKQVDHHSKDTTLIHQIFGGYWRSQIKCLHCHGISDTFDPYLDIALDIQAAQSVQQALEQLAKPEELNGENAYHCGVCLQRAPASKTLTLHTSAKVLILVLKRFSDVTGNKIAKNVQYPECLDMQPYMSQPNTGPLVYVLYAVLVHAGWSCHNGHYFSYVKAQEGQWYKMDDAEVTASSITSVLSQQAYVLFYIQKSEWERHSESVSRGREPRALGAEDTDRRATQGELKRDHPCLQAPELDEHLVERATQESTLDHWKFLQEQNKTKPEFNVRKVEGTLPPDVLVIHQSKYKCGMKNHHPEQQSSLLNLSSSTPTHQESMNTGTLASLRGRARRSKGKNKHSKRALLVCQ
For `COCC(=O)OCc1cc(=O)oc2cc(O)ccc12`, the inhibition was 14.9% (inactive). With `O=C(Nc1ccccc1-c1nc2ccccc2[nH]1)c1cc(S(=O)(=O)N2CCOCC2)c(Cl)cc1Cl` the inhibition was -21.9% (inactive). With `CSc1cccc(NC(=O)COc2ccc(C(=O)c3ccccc3)cc2)c1` the inhibition was 12.9% (inactive). `COc1cc(C2CC(=O)c3cnc(N4CCc5ccccc5C4)nc3C2)cc(OC)c1OC` (stereo not drawn) was tested, and the inhibition was 7.46% (inactive). With `O=C(CCc1nnc2ccc(N3CCCCC3)nn12)NCCC1=CCCCC1` the inhibition was 1.2% (inactive). `COc1cccc(CN2C(=O)c3ccccc3C2C(=O)NCc2ccccc2OC)c1` (stereo not drawn) was tested, and the inhibition was 13.5% (inactive). For `Cc1ccccc1CS(=O)(=O)Cc1ccc(C(=O)Nc2noc3ccccc23)o1`, the inhibition was 48.3% (active). `Cc1cccc(CNC(=O)C2CCCN(S(=O)(=O)Cc3ccc(F)cc3)C2)c1` (stereo not drawn) was tested, and the inhibition was 56.7% (active). With `Cc1ccc(Cc2nc(CC(=O)Nc3ccc(F)cc3F)n[nH]2)cc1` the inhibition was 12.8% (inactive). For `Nc1nc(N)nc(CN2C(=O)NC(Cc3ccccc3)(c3ccccc3)C2=O)n1` (stereo not drawn), the inhibition was -1.99% (inactive). In the case of `COc1ccc(NC(=O)CSc2ncccc2C(=O)N2CCC(Cc3ccccc3)CC2)cc1OC`, the inhibition is reported as 11% (inactive). `Cc1cccc(-n2cc(-c3ccccc3)c3c(N(C)C)ncnc32)c1` was tested, and the inhibition was 2.77% (inactive). `Cc1cnc2nc3c(cc2c1)CN(S(=O)(=O)c1cccc2cccnc12)CC3` was tested, and the inhibition was -136% (inactive). For `CC(NC(=O)CN1C(=O)C2CCCN2C(=O)c2ccc(F)cc21)c1ccccc1` (stereo not drawn), the inhibition was -12.4% (inactive). With `CC(NC(=O)c1ccc2ncnc(N3CCOCC3)c2c1)c1ccccc1` (stereo not drawn) the inhibition was 9.89% (inactive). In the case of `COc1cccc(NC(=O)c2nn(-c3ccc(F)cc3)c(OC)cc2=O)c1`, the inhibition is reported as -0.739% (inactive). For `COc1ccc2c(Sc3ccccc3)c(C(=O)NCc3ccc4c(c3)OCO4)[nH]c2c1`, the inhibition was -5.49% (inactive). With `O=C(NCc1cccnc1)[C@@H]1CC[C@@H]2[C@@H](CCN2c2ncc(F)cn2)O1` the inhibition was -63.6% (inactive). `COc1ccc(OC)c(NC(=O)C(Cc2c[nH]c3ccccc23)N2CCS(=O)(=O)CC2)c1` (stereo not drawn) was tested, and the inhibition was 3.96% (inactive). In the case of `O=C(COc1cccc2ccc(N3CCC(Cc4ccccc4)CC3)nc12)Nc1cccc(F)c1`, the inhibition is reported as 46.2% (active). `CN(CCc1ccccc1)c1nccc(N2CCN(C(=O)c3csc(-c4cccnc4)n3)CC2)n1` was tested, and the inhibition was 19.2% (inactive). `Cc1cc(N2CCCC2)ccc1CN1CCCC(c2nnc3n2CCNCC3)C1` (stereo not drawn) was tested, and the inhibition was -63.9% (inactive). For `CC1Oc2ccc(NC(=O)c3ccc4c(c3)CCC4)cc2NC1=O` (stereo not drawn), the inhibition was -11% (inactive). In the case of `COc1cccc(CNS(=O)(=O)c2cc3[nH]c4c(c3cc2C)C(=O)CCC4)c1`, the inhibition is reported as -25.1% (inactive). In the case of `Cc1cc(OCC(=O)Oc2ccc(-n3cnnn3)cc2)cc(C)c1Cl`, the inhibition is reported as -0.253% (inactive). For `COc1ccc(-c2[nH]c3ccccc3c2SCCNC(=O)c2ccc(S(=O)(=O)N3CCOCC3)cc2)cc1`, the inhibition was 56.7% (active). `Cc1cccc(OCCCC(=O)Nc2sc3c(c2C(N)=O)CCCC3)c1C` was tested, and the inhibition was -11% (inactive). With `CN(CC(=O)Nc1cccc(C(F)(F)F)c1)Cc1nc2ccccc2c(=O)[nH]1` the inhibition was -13.9% (inactive). With `Cc1nn(-c2ccccc2)c2c1c(C)c(CCC(=O)N1CCN(c3ccc(F)cc3)CC1)c(=O)n2C` the inhibition was 5.08% (inactive). For `COc1cccc(NC(=O)COC(=O)c2ccc(OC)c(S(=O)(=O)Nc3cc(Cl)c(OC)cc3OC)c2)c1`, the inhibition was 3.55% (inactive). For `CC(=O)N1CCCC(c2ccnc(Nc3ccccn3)n2)C1` (stereo not drawn), the inhibition was 6.44% (inactive). With `COc1cccc(C2C(C(=O)Nc3ccccc3C)=C(C)Nc3ncnn32)c1OCc1ccccc1` (stereo not drawn) the inhibition was -19.2% (inactive). For `COc1cccc(N2CCCN(C(=O)c3ccc4nc(C)[nH]c4c3)CC2)c1`, the inhibition was -10.9% (inactive). For `O=C1NC(c2ccccc2)=N/C1=C/c1ccc(F)cc1`, the inhibition was 39.9% (active). For `CC1=C(c2ccc(Cl)cc2)S(=O)(=O)NC1=NCC(=O)NC1CCCC1`, the inhibition was 20.9% (inactive). With `CC(C)OCCCn1c(=O)c2ccccc2n2c(CCC(=O)NCCN3CCN(c4cccc(Cl)c4)CC3)nnc12` the inhibition was 8.41% (inactive). With `O=C(NCCc1ccccc1)c1ccc2c(=O)n(Cc3ccco3)c(=O)n(Cc3cccc([N+](=O)[O-])c3)c2c1` the inhibition was 53.8% (active). `O=S(=O)(Nc1ccc(Cc2ccncc2)cc1)c1ccc2c(c1)OCCO2` was tested, and the inhibition was 3.72% (inactive). With `O=c1c2ccccc2c(-c2nc(-c3ccncc3)no2)cn1-c1ccc(F)cc1` the inhibition was 37.7% (active). With `Cc1ccccc1CNC(=O)c1sc2ncnc(N3CCCC3)c2c1C` the inhibition was -0.361% (inactive). In the case of `COc1cc(OC)cc(-c2nnc(NC(=O)c3ccc([N+](=O)[O-])o3)o2)c1`, the inhibition is reported as 51.3% (active). `c1cc(CNCc2ccc3c(c2)OCO3)ccn1` was tested, and the inhibition was 0.475% (inactive). In the case of `Cc1oc(C2CCC2)nc1C(=O)NCCc1c[nH]c2ccccc12`, the inhibition is reported as 7.03% (inactive). With `CCn1cc(S(=O)(=O)CC(=O)Nc2ccccc2C(F)(F)F)c2ccccc21` the inhibition was -1.62% (inactive). With `CCC(=O)NC(=NCCc1c[nH]c2ccc(Cl)cc12)Nc1nc(C)cc(C)n1` the inhibition was 43.9% (active). With `O=C(Cc1csc(NC(=O)c2ccc(=O)[nH]c2)n1)NCc1ccco1` the inhibition was -18.1% (inactive). `O=C(c1noc2c1CCCC2)N1CCCC(c2ccn[nH]2)C1` (stereo not drawn) was tested, and the inhibition was 0.07% (inactive). For `CCCc1cc(=O)oc2cc(OC(=O)C3CCN(C(=O)c4ccc(Cl)cc4)CC3)ccc12`, the inhibition was 10.2% (inactive). `C#CCOc1ccc(CN2CCc3nc(-c4cccnc4)[nH]c(=O)c3C2)cc1OC` was tested, and the inhibition was -0.00604% (inactive). With `CC(Oc1ccccc1)C(=O)Nc1ccc(-c2cn3cccnc3n2)cc1` (stereo not drawn) the inhibition was 41.4% (active). With `CCCCn1c(=O)[nH]c2cc(-c3nc(-c4ccccn4)no3)ccc2c1=O` the inhibition was -20.4% (inactive). `Cc1ccc(S(=O)(=O)NC2=NC(c3ccccc3)c3cc(Cl)ccc3N2)cc1` (stereo not drawn) was tested, and the inhibition was 10.4% (inactive). With `CCCNC(=O)c1ccc(Nc2cc(C)nc3nc(-c4cccnc4)nn23)cc1` the inhibition was 7.85% (inactive).

From PubChem BioAssay AID1645855 (Buhrlage Lab, Dana-Farber Cancer Institute and Novartis …, 2021)
